# Assay outcomes from PubChem.
# An excerpt weighted towards active compounds, which were near 11% of everything screened.
# G9a inh: qHTS Assay for Inhibitors of Histone Lysine Methyltransferase G9a. AID 504332, 2011. G9a H3K9 monomethylation, AlphaScreen, 2 h. Potency, µM (series often up to 102 µM), inactives show top-dose activity, negative = inhibition, hits mostly inhibitors. 350,000 compounds, 8.8% hits; further: on the % scale 0 is the no-effect control and ±100 the full control effect; nearly all actives have a fitted effect of over 75% in size
#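 Using a bead-based AlphaScreen, monomethylated H3K9 product from 2 h room-temperature reactions (G9a 20 nM, peptide 500 nM, SAM 20 uM) was detected with 0.5 ug/mL rabbit anti-H3K9me1 antibody.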
# L3MBTL1 block: qHTS Assay for the Inhibitors of L3MBTL1 | Lethal(3)malignant brain tumor-like protein 1 (Homo sapiens), Q9Y468 | AlphaScreen L3MBTL1–H3K9me1 peptide binding | 230,000 compounds, 0.66% hits | AID 485360, 2010 | Potency, µM (top dose mostly 57.1 µM), for inactives: at the top dose activity, negative = inhibition, most hits filed as inhibitors; further: on the % scale 0 is the no-effect control and ±100 the full control effect; nearly all actives have a fitted effect of over 60% in size
#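 Read-out is AlphaScreen signal from streptavidin donor and nickel chelate acceptor beads (10 ug/mL final each) bridging L3MBTL1 (50 nM) and biotinylated K9-monomethylated H3(1-15) peptide (75 nM), after 30 min compound exposure at room temperature.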
# BAZ2B block: qHTS Assay for Inhibitors of BAZ2B; 360,000 compounds, 4.4% hits; Potency, µM (series often up to 114 µM), for the others: at the highest dose activity change, negative = inhibition, actives largely listed as inhibitors; Bromodomain adjacent to zinc finger domain protein 2B (Homo sapiens), Q9UIF8; AlphaScreen BAZ2B-H3K14Ac peptide displacement; further: on the % scale 0 is the no-effect control and ±100 the full control effect; nearly all actives have a fitted effect of over 60% in size
# Target sequence (Q9UIF8 whole entry, looked up, the tested form may be a part): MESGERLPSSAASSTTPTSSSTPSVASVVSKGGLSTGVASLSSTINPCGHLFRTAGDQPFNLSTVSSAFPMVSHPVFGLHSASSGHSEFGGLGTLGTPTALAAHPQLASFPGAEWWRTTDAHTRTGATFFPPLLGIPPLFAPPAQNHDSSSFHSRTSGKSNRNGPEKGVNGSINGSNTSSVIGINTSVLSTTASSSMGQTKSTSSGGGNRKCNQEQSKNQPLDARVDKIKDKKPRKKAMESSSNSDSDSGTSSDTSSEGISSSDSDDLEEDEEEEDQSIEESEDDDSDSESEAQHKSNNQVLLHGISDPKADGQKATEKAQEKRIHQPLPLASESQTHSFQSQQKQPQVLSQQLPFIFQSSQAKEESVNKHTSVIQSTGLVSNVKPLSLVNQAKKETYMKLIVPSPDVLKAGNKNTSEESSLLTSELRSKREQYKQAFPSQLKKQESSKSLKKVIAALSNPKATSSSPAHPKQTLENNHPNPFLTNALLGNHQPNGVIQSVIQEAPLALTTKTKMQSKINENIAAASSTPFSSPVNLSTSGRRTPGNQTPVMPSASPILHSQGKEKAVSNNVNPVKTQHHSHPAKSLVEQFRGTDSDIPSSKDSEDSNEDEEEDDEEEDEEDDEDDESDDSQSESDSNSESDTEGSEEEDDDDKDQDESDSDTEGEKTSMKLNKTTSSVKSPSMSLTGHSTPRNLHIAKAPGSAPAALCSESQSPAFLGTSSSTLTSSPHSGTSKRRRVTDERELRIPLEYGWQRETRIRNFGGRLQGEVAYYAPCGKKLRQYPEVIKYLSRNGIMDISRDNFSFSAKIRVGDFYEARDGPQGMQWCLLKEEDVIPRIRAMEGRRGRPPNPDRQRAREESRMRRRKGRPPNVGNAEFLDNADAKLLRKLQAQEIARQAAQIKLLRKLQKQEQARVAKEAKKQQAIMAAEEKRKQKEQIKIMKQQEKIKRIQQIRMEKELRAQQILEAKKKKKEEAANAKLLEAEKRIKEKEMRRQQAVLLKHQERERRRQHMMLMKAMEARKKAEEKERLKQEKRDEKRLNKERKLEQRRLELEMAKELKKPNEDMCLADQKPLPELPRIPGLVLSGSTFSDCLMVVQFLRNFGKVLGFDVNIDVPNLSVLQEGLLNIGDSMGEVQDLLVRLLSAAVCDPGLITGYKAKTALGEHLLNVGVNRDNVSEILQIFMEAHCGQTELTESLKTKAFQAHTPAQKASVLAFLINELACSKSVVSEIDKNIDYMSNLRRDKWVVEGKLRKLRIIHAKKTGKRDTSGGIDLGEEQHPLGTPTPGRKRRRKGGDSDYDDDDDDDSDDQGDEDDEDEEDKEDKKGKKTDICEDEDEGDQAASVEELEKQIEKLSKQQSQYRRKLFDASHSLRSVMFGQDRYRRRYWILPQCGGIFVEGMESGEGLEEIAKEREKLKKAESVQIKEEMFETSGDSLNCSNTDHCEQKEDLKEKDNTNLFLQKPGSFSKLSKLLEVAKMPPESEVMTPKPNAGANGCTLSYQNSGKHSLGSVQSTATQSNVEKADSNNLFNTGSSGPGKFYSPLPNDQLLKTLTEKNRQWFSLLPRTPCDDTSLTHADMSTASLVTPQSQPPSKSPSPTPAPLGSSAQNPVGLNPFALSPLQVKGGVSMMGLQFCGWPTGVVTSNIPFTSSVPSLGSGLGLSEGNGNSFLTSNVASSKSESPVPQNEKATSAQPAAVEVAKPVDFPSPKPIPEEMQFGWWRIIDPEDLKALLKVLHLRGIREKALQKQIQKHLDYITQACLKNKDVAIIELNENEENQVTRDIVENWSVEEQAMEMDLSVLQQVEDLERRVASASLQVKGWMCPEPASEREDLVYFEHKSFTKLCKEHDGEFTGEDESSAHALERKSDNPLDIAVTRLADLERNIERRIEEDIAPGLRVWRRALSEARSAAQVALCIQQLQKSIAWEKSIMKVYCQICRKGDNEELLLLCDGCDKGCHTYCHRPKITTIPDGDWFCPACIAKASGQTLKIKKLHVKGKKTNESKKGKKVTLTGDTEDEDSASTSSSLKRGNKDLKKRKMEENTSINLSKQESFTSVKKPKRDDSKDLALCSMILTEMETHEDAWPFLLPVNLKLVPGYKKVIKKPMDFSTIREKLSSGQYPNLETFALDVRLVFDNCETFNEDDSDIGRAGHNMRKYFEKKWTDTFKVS
#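 Compounds, titrated to a top concentration of 110 uM, were incubated 30 min at room temperature with preformed BAZ2B/acetyl-K14 H3 peptide complex (50 nM each). Proximity signal was measured by AlphaScreen after 20 min with beads.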
# HP1b binding inh: HTS for Inhibitors of HP1-beta Chromodomain Interactions with Methylated Histone Tails | Chromobox protein homolog 1 (Homo sapiens), P83916 | AlphaScreen HP1-beta / biotin-H3K9me3 peptide binding | Potency, µM (highest dose often 114 µM), inactives show at the highest dose activity change, negative = inhibition, usual class: inhibitors | 390,000 compounds, 0.56% hits | AID 540317, 2011; further: nearly all actives have a fitted effect of over 70% in size
#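 AlphaScreen: HP1-beta (50 nM) preformed 30 min with biotin-H3(1-18)K9me3 peptide (50 nM) in PBS pH 7.4, 0.01% Tween-20. Compound added for 30 min at RT, then streptavidin donor/nickel chelate acceptor beads (10 ug/mL) for 30 min.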
# JMJD2A Tudor inh: qHTS Assay for Inhibitors of JMJD2A-Tudor Domain; AID 504339, 2011; AlphaScreen JMJD2A-Tudor / H3K4me3 peptide binding; Lysine-specific demethylase 4A (Homo sapiens), O75164; 390,000 compounds, 4.4% hits; Potency, µM (highest dose often 114 µM), inactives show at the highest dose activity change, negative = inhibition, hits mostly inhibitors; further: on the % scale 0 is the no-effect control and ±100 the full control effect; nearly all actives have a fitted effect of over 50% in size
# * hit, by the source's call; u = inconclusive; x = not tested or not shown; ! = a repeat was not active; [ ] = dose if it differs, or a comment. The call rests on the fitted dose curve; in most records, active means well fitted inhibition curve with a large enough effect; inconclusive means small, poorly fitted or top-dose-only effect; inactive means no such curve, though single readings can be large or run the other way. Potency means the concentration at half of the fitted maximal effect.
SMILES,G9a inh,L3MBTL1 block,BAZ2B block,HP1b binding inh,JMJD2A Tudor inh
CC1(C)CC(=O)C(C(C2=C(O)CC(C)(C)CC2=O)c2ccc([N+](=O)[O-])cc2)C(=O)C1 (configuration not stated),32µM*,-7%,-16%,46%,-10%
CCCCc1nnc(SCc2cc(=O)c3cc(F)ccc3[nH]2)n1C,8%[59 µM],x,2%,22%[57 µM],-18%
COc1ccc(Br)cc1CN1CCN(S(=O)(=O)Cc2ccccc2)CC1,20µM*,x,-21%,u,8.9µM*
COc1ccc(OC)c(NC(=O)CSc2cn(CC(=O)N3CCCCCC3)c3ccccc23)c1,u,x,-24%,23%,-25%
Cc1nc2sc3c(O)cc(=O)[nH]c3c2c(C)c1C,50µM*,x,-6%,25%,-23%
O=c1c2ccccc2cnn1Cc1n[nH]c(=S)n1-c1ccc(F)cc1,7.9µM*,5%,-18%,29%,6.3µM*
CCn1nc(C)c2c(-c3ccccc3)cc(=O)n(C(C)C(=O)NCc3ccccc3OC)c21 (configuration not stated),8%[59 µM],x,-12%,15%,-23%
CC(=O)N1CCc2cc(S(=O)(=O)CCC(=O)Nc3ccc(Cl)cc3F)ccc21,71µM*,x,-20%,49%,-10%
COC(=O)COc1ccc(C(C2C(=O)CC(C)(C)CC2=O)C2C(=O)CC(C)(C)CC2=O)cc1,32µM*,x,12%,52%,13%
O=C(Nc1nnc(-c2ccco2)o1)c1cccc(N2C(=O)CCC2=O)c1,16µM*,12%,22µM*,-8%,4.5µM*
CCn1ccc2cc(S(=O)(=O)N3CCCN(C(=O)Nc4ccccc4F)CC3)ccc21,-43%[59 µM],x,-4%,10%[57 µM],-23%
COc1cc(OC)cc(-c2cc3nc(C)c(CCC(=O)NCc4ccc(Cl)cc4)c(C)n3n2)c1,5%[59 µM],x,u,37%,-12%
CCCCNC(=O)CCC(=O)NNc1nc2ccccc2c2nc(-c3ccccc3)nn12,-2%[59 µM],8%,89µM*!,27%,-12%
Cc1ccc(Cn2c(C(=O)Nc3ccc(Cl)cc3)cc3sccc32)cc1,u,x,4%,95%,-16%
CCc1ccccc1-n1c(-c2ccncc2)n[nH]c1=S,5.6µM*,22%,0%,28%,10µM*
CCCCOc1ccc(CC(=O)NO)cc1,28µM*!,-1%,-24%,44%,-6%
O=C(O)Cc1sc(Nc2ccccc2)nc1-c1ccccc1,u,x,-24%,13%,-20%
CC(C)NC(=O)C(=O)NNC(=O)CCc1ccccc1,u,-4%,-39%,20%,14µM*
CCCC(=O)Nc1ccc2nn(-c3ccc(CC)cc3)nc2c1,u,x,2%,6%,-3%
COc1ccc(C2C(C#N)=C(N)Oc3c2oc(CO)cc3=O)c(OC)c1OC (configuration not stated),-13%[59 µM],5%,12%,16%,11µM*
Cc1ccc(S(=O)(=O)N2CN(Cc3ccco3)c3nc4ccccc4nc32)cc1C,32µM*,-5%,-24%,15%,-22%
COc1ccc(C(=O)NC(=S)Nc2ccc(N3CCCC3)cc2)cc1,u,-17%,-28%,-10%,-19%
c1ccc(OCCn2c(-c3ccco3)nc3ccccc32)cc1,40µM*,0%,u,-6%,-25%
Cn1cccc1-c1cc2n(n1)CCC(=O)N2CCCC(=O)NCc1cccc(Cl)c1,u,x,u,-1%[57 µM],-34%
Cc1ccc(-c2cc(C(=O)Nc3cccc(S(=O)(=O)N(C)C)c3)c3ccccc3n2)o1,8.9µM*,x,3%,0%,u
N#CN1CCC(NC(=O)c2cccc(C(F)(F)F)c2)CC1,x,x,x,x,-8%
COc1ccc(/C=C2/C(=O)N(c3cccc(F)c3)N=C2C)c(OC)c1,19%[0.501 µM],0%[2.29 µM],u,-7%,-23%
CCCCN(C)S(=O)(=O)c1ccc(C(=O)Nc2nnc(CSC)o2)cc1,x,8%,u,27%,79µM*
